PubChem BioAssay AID1159580 (chemical genetic matrix, 2015)
Where “and” joins values, the source holds several entries; their conditions need not be identical. Identical values can stand only once. Among all 5,500 compounds or so, about 2,000 (36%) were called active. Another 18% or so got no clear call; they are omitted. Cut-off read from the data, not from the text of the source: active = normalized growth mostly below about 0.91 (no sharp cut-off); inconclusive = no clear call, values can overlap the other calls; inactive = mostly above about 0.92. The list shows a part of the results.

Assay: chemical genetic growth profiling, strain panel (AID 1159580);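 note: tested at 20 µM; growth read once vehicle control cultures reached saturation at 30 °C; 1 = growth at the plate median or of vehicle wells; lower values mean less growth of the strain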
Details: growth OD

Measured: normalized growth

O=c1n(CCCN2CCN(c3cccc(Cl)c3)CC2)nc2ccccn12
inactive: S. cerevisiae deletion strains, locus YJR066W, strain TOR1, active compounds read low 0.943 | S. cerevisiae deletion strains, locus YJR075W, strain HOC1, active compounds read low 0.94 and 0.981 | S. cerevisiae deletion strains, locus YKL009W, strain mrt4, active compounds read low 0.967 | S. cerevisiae deletion strains, locus YKL068W, active compounds read low 0.989 | S. cerevisiae deletion strains, locus YKL085W, strain MDH1 (second series), active compounds read low 0.992 | S. cerevisiae deletion strains, locus YKL085W, strain MDH1, active compounds read low 0.992 | S. cerevisiae deletion strains, locus YKL160W, strain elf1, active compounds read low 0.986 | S. cerevisiae deletion strains, locus YKL190W, strain CNB1, active compounds read low 0.986 | S. cerevisiae deletion strains, locus YKR001C, strain vps1, active compounds read low 0.972 | S. cerevisiae deletion strains, locus YKR026C, strain gcn3, active compounds read low 0.984 | S. cerevisiae deletion strains, locus YKR091W, strain srl3, active compounds read low 0.993 | S. cerevisiae deletion strains, locus YLL001W, strain dnm1, active compounds read low 0.986 | S. cerevisiae deletion strains, locus YLL026W, active compounds read low 0.986 | S. cerevisiae deletion strains, locus YLL041C, strain sdh2, active compounds read low 0.994 | S. cerevisiae deletion strains, locus YLR027C, strain aat2, active compounds read low 0.979 | S. cerevisiae deletion strains, locus YLR039C, strain RIC1, active compounds read low 0.975 | S. cerevisiae deletion strains, locus YLR058C, strain SHM2, active compounds read low 0.964 | S. cerevisiae deletion strains, locus YLR102C, strain apc9, active compounds read low 0.993 | S. cerevisiae deletion strains, locus YLR113W, strain HOG1, active compounds read low 1 | S. cerevisiae deletion strains, locus YLR221C, strain rsa3, active compounds read low 0.985 | S. cerevisiae deletion strains, locus YLR258W, strain gsy2, active compounds read low 0.99 | S. cerevisiae deletion strains, locus YLR262C, strain YPT6 (second series), active compounds read low 0.965 | S. cerevisiae deletion strains, locus YLR262C, strain YPT6, active compounds read low 0.948 | S. cerevisiae deletion strains, locus YLR268W, strain sec22, active compounds read low 0.98 | S. cerevisiae deletion strains, locus YLR320W, strain mms22, active compounds read low 0.966 | S. cerevisiae deletion strains, locus YLR330W, strain CHS5, active compounds read low 0.989 | S. cerevisiae deletion strains, locus YLR342W, strain FKS1 (second series), active compounds read low 1.04 | S. cerevisiae deletion strains, locus YLR342W, strain FKS1, active compounds read low 0.983 | S. cerevisiae deletion strains, locus YLR357W, strain rsc2, active compounds read low 0.932 | S. cerevisiae deletion strains, locus YLR370C, strain arc18, active compounds read low 0.982 | S. cerevisiae deletion strains, locus YLR371W, strain rom2, active compounds read low 0.994 | S. cerevisiae deletion strains, locus YLR384C, strain iki3, active compounds read low 0.983 | S. cerevisiae deletion strains, locus YLR418C, strain cdc73, active compounds read low 1 | S. cerevisiae deletion strains, locus YML016C, strain PPZ1, active compounds read low 0.98 | S. cerevisiae deletion strains, locus YML032C, strain rad52, active compounds read low 0.979 | S. cerevisiae deletion strains, locus YML120C, strain ndi1, active compounds read low 0.977 | S. cerevisiae deletion strains, locus YML124C, strain tub3, active compounds read low 0.989 | S. cerevisiae deletion strains, locus YMR058W, strain fet3, active compounds read low 0.976 | S. cerevisiae deletion strains, locus YMR078C, strain ctf18, active compounds read low 0.995 | S. cerevisiae deletion strains, locus YMR125W, strain sto1, active compounds read low 0.969 | S. cerevisiae deletion strains, locus YMR129W, active compounds read low 0.984 | S. cerevisiae deletion strains, locus YMR205C, strain PFK2, active compounds read low 0.964 | S. cerevisiae deletion strains, locus YMR223W, strain ubp8, active compounds read low 1.01 | S. cerevisiae deletion strains, locus YMR231W, strain pep5, active compounds read low 0.989 | S. cerevisiae deletion strains, locus YMR263W, strain SAP30, active compounds read low 0.983 | S. cerevisiae deletion strains, locus YMR307W, strain GAS1, active compounds read low 1.08 and 1.01 | S. cerevisiae deletion strains, locus YNL067W, strain RPL9B, active compounds read low 0.969 | S. cerevisiae deletion strains, locus YNL071W, strain lat1, active compounds read low 0.963 | S. cerevisiae deletion strains, locus YNL153C, strain GIM3, active compounds read low 0.945 | S. cerevisiae deletion strains, locus YNL175C, strain NOP13, active compounds read low 0.999 | S. cerevisiae deletion strains, locus YNL183C, strain NPR1, active compounds read low 0.943 | S. cerevisiae deletion strains, locus YNL197C, strain WHI3, active compounds read low 1 | S. cerevisiae deletion strains, locus YNL209W, strain ssb2, active compounds read low 0.989 | S. cerevisiae deletion strains, locus YNL224C, strain SQS1, active compounds read low 0.998 | S. cerevisiae deletion strains, locus YNL233W, strain BNI4, active compounds read low 0.956 | S. cerevisiae deletion strains, locus YNL248C, strain rpa49, active compounds read low 0.976 | S. cerevisiae deletion strains, locus YNL250W, strain rad50, active compounds read low 0.973 | S. cerevisiae deletion strains, locus YNL271C, strain bni1, active compounds read low 0.986 | S. cerevisiae deletion strains, locus YNL298W, strain CLA4, active compounds read low 0.999 | S. cerevisiae deletion strains, locus YNL307C, strain MCK1, active compounds read low 0.993 | S. cerevisiae deletion strains, locus YNL322C, strain KRE1 (second series), active compounds read low 0.964 | S. cerevisiae deletion strains, locus YNL322C, strain KRE1, active compounds read low 0.997 | S. cerevisiae deletion strains, locus YNR049C, strain mso1, active compounds read low 0.979 | S. cerevisiae deletion strains, locus YNR052C, strain pop2, active compounds read low 0.992 | S. cerevisiae deletion strains, locus YOL006C, strain TOP1, active compounds read low 0.781 | S. cerevisiae deletion strains, locus YOL012C, strain htz1 1.02 | S. cerevisiae deletion strains, locus YOL147C, strain pex11, active compounds read low 0.992 | S. cerevisiae deletion strains, locus YOR001W, strain rrp6, active compounds read low 0.991 | S. cerevisiae deletion strains, locus YOR061W, strain CKA2, active compounds read low 0.965 | S. cerevisiae deletion strains, locus YOR069W, strain VPS5, active compounds read low 0.987 | S. cerevisiae deletion strains, locus YOR070C, strain gyp1, active compounds read low 0.974 | S. cerevisiae deletion strains, locus YOR080W, strain dia2, active compounds read low 0.975 | S. cerevisiae deletion strains, locus YOR083W, strain WHI5 (second series), active compounds read low 1.02 | S. cerevisiae deletion strains, locus YOR083W, strain WHI5, active compounds read low 0.984 | S. cerevisiae deletion strains, locus YOR106W, strain vam3, active compounds read low 0.977 | S. cerevisiae deletion strains, locus YOR136W, strain idh2, active compounds read low 0.983 | S. cerevisiae deletion strains, locus YOR144C, strain elg1, active compounds read low 0.996 | S. cerevisiae deletion strains, locus YOR184W, strain ser1, active compounds read low 0.992 | S. cerevisiae deletion strains, locus YOR231W, strain MKK1, active compounds read low 1 | S. cerevisiae deletion strains, locus YOR265W, strain rbl2, active compounds read low 0.969 | S. cerevisiae deletion strains, locus YOR270C, strain vph1, active compounds read low 0.902 | S. cerevisiae deletion strains, locus YOR290C, strain snf2, active compounds read low 0.939 | S. cerevisiae deletion strains, locus YOR316C, strain cot1, active compounds read low 0.99 | S. cerevisiae deletion strains, locus YPL051W, strain arl3, active compounds read low 0.982 | S. cerevisiae deletion strains, locus YPL078C, strain atp4, active compounds read low 0.975 | S. cerevisiae deletion strains, locus YPL106C, strain sse1, active compounds read low 0.971 | S. cerevisiae deletion strains, locus YPL240C, strain hsp82, active compounds read low 0.984 | S. cerevisiae deletion strains, locus YPL241C, strain CIN2, active compounds read low 0.997 | S. cerevisiae deletion strains, locus YPL256C, strain CLN2, active compounds read low 1.01 | S. cerevisiae deletion strains, locus YPR119W, strain clb2, active compounds read low 0.99 | S. cerevisiae deletion strains, locus YPR141C, strain kar3, active compounds read low 0.984 | S. cerevisiae deletion strains, locus YPR163C, strain tif3, active compounds read low 0.991 | S. cerevisiae deletion strains, locus YPR167C, strain met16, active compounds read low 1 | S. cerevisiae deletion strains, strain wtn01, active compounds read low 1.03 | S. cerevisiae strains, strain wild type, active compounds read low 0.979
